Assay results published in PubChem BioAssay (Tox21).
Records with an inconclusive call do not appear. Where a call stands in place of a potency, no number is given. Calls of active or inactive are those of the source. Calls come from the whole dose curve; as a rule, active = well fitted inhibition curve with a large enough effect in the repeat runs; inconclusive = weak or mixed curves; inactive = no such curve, though single readings can be large or run the other way.
Potency is the fitted concentration of half-maximal effect.

Each molecule was assayed against Cytochrome P450 3A4 (Homo sapiens) (UniProt P08684) (assay: Cytochrome P450 Family 3 Subfamily A Member 4 (CYP3A4) small molecule antagonists: luciferase reporter qHTS assay (AID 1671201; note: nearly all actives have a fitted effect of over 50% in size)). Conditions: P450-Glo CYP3A4 enzyme, luciferin luminescence, 1 h; series mostly up to 115 µM.
Chain of Cytochrome P450 3A4 (Homo sapiens) (P08684 whole entry, looked up): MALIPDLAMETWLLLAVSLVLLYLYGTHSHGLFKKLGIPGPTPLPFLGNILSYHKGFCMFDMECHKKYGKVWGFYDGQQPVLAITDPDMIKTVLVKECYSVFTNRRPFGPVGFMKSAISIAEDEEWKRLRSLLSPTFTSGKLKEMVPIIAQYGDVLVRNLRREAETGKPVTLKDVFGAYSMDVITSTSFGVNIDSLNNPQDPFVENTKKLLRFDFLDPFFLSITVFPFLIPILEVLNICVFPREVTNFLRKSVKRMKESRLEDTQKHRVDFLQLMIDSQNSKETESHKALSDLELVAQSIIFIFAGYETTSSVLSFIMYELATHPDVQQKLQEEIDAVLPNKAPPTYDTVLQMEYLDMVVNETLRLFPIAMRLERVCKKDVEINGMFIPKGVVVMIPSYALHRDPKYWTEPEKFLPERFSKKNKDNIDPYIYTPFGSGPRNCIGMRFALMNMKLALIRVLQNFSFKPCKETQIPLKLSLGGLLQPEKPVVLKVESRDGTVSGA
Procedure, shortened: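 Enzyme and proluciferin substrate are mixed with test chemicals for 10 min, then NADPH regeneration system drives turnover for 1 h at room temperature. A detection reagent halts the reaction; luminescence after 20 min gives relative activity.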
With O=C(O)c1cccnc1Nc1cccc(C(F)(F)F)c1 the Potency was “inactive”.
For CC(C)(C)c1cc(C=O)cc(C(C)(C)C)c1O, the Potency was “inactive”.
For CC/C=C\CCO, the Potency was “inactive”.
For C=C(C)C(=O)OCCCCCCCCCCOC(=O)C(=C)C, the Potency was “inactive”.
With c1ccc(-c2ccc(-c3ccccc3)cc2)cc1 the activity change, negative = inhibition was -14.7% [at 23.6 µM] (inactive).
With O=C1c2ccccc2C(=O)C1c1ccc2cc(S(=O)(=O)O)cc(S(=O)(=O)O)c2n1 the Potency was “inactive”.
With C=CC(=O)NC(C)(C)C the Potency was “inactive”.
With CC1(COc2ccc(CC3SC(=O)NC3=O)cc2)CCCCC1 (centres undefined) the Potency was “inactive”.
NC(=O)c1ccccc1C(N)=O was tested, and the Potency was 63.5 µM (active).
With O=C(Cl)c1ccc(F)c(Cl)c1 the Potency was “inactive”.
With O=c1c2ccccc2oc2ccccc12 the Potency was “inactive”.
For CC(C)(Cc1c[nH]c2ccccc12)NCC(O)COc1ccccc1C#N (centres undefined), the Potency was “inactive”.
With O=C(O)c1ccccc1-n1cc(C(=O)O)c(=O)c2cc(Nc3c(F)cc(F)cc3Cl)c(Cl)cc21 the Potency was “inactive”.
C=CC(O)CCCCC (centres undefined) was tested, and the Potency was “inactive”.
In the case of CCCCOC(=O)CC#N, the Potency is reported as “inactive”.
With Cc1cc(SC2=C(O)C[C@@](CCc3ccc(N)cc3)(C(C)C)OC2=O)c(C(C)(C)C)cc1CO the Potency was 3.99 µM (active).
In the case of CCCCCCCCCCCCSC#N, the Potency is reported as “inactive”.
In the case of CC(CN=Cc1ccccc1O)N=Cc1ccccc1O (centres undefined), the Potency is reported as “inactive”.
With CC(C)=CCCC(C)C=O (centres undefined) the Potency was 35.6 µM (active).
With Cc1nc2sccn2c(=O)c1CCN1CCC(=C(c2ccc(F)cc2)c2ccc(F)cc2)CC1 the Potency was “inactive”.
For Nc1nc(Cl)nc2c1ncn2[C@H]1C[C@H](O)[C@@H](CO)O1, the Potency was “inactive”.
In the case of O=S(=O)(O)c1cc(Cl)c(Cl)cc1Cl, the Potency is reported as “inactive”.
In the case of Nc1cccc2c(=O)[nH][nH]c(=O)c12, the Potency is reported as “inactive”.
In the case of Nc1ccccc1Nc1ccccc1, the Potency is reported as 31.8 µM (active).
With Cc1c(Nc2ncccc2C(=O)O)cccc1C(F)(F)F the Potency was “inactive”.
OCCc1ccncc1 was tested, and the Potency was 28.3 µM (active).
In the case of CC1=CC(=C(c2ccc(N)cc2)c2ccc(N)cc2)C=CC1=N, the Potency is reported as 2.86 µM (active).
In the case of CCCCCCCCCCCCCCCCN, the Potency is reported as “inactive”.
With Oc1ccc(CCNCCCCCCNCCc2ccccc2)cc1O the Potency was “inactive”.
